Assay outcomes: PubChem BioAssay, Buhrlage Lab, Dana-Farber Cancer Institute and Novartis Institutes for BioMedical Research (Cambridge, Mass)
USP17 inh: blocks human USP17 ubiquitin-rhodamine cleavage | inhibition, % at 50 µM | purified USP17, Ub-rhodamine cleavage fluorescence, 3 h | 47,000 compounds, 6.5% hits
USP8 inh: blocks human USP8 ubiquitin-rhodamine cleavage. P40818. purified USP8, Ub-rhodamine cleavage fluorescence, 30 min. inhibition, % at 20 µM. 47,000 compounds, 4.2% hits
USP30 block: blocks human USP30 ubiquitin-rhodamine cleavage | purified USP30, Ub-rhodamine cleavage fluorescence | inhibition, % at 25 µM | 47,000 compounds, 5.3% hits
USP28 inh: blocks human USP28 ubiquitin-rhodamine cleavage. Q96RU2. purified USP28, Ub-rhodamine cleavage fluorescence, 30 min. inhibition, % at 25 µM. 47,000 compounds, 3% hits
Active calls of the source: *; i = inactive; . = not tested or not shown. In the library only some 14% were active in any assay of this set; here they are far more common. Rule as the data show it: active = inhibition above about 30%; inactive = the rest.

SMILES	USP17 inh	USP8 inh	USP30 block	USP28 inh
CCN1CCN(c2ncc3c(=O)n(CCc4ccc(OC)c(OC)c4)ccc3n2)CC1	4	-24	14	0
CC(C)(C)NC(=O)COC(=O)C1(c2cccc(F)c2)CCCC1	-1	3	11	-10
O=C1CC(c2noc(-c3ccccn3)n2)CN1c1cccc(F)c1 (stereo not given)	16	10	32*	16
CC(C)C[C@H](NC(=O)N1CCn2c1nc1ccccc12)C(=O)NCCc1ccccc1	-14	-5	-5	-12
COc1ccc(-c2cnc(NCc3ccc(Cl)cc3)nc2)cc1	-7	0	-236	-12
O=C(CCCCCn1c(=O)[nH]c2ccccc2c1=O)Nc1ccccc1Br	16	18	35*	3
Cc1cccc2[nH]c3c(N4CCN(c5cccc(C(F)(F)F)c5)CC4)ncnc3c12	-15	10	-1	8
CCOC(=O)c1c(C)oc2ccc(N(C(=O)c3ccncc3)S(=O)(=O)c3ccc(OCC)cc3)cc12	-17	-30	-12	38*
Cc1cc(O)c2c(=O)c3c(O)cccc3oc2c1O	37*	6	28	6
CCOc1ccc(C(=O)Nc2cccc(-c3nc4ccccc4o3)c2)cc1Br	-145	-34	i	-244
Cc1ccc(-n2nnnc2CNC(=O)NCc2ccc(Cl)cc2)cc1	13	0	14	7
Cc1nc(SCC(=O)NC2CCCCC2)c2oc3ccccc3c2n1	-11	2	.	.
O=C(COc1ncnc2cc([N+](=O)[O-])ccc12)NCc1ccc2c(c1)OCO2	29	66*	1	3
Cc1ccc(C2=NCCNC3=C2C(c2ccccc2F)N(c2ccccc2)C3=O)cc1 (stereo not given)	4	2	36*	13
CSc1ccc(C(=O)Nc2nc(-c3ccncc3)cs2)cc1	24	44*	5	7
O=S(=O)(c1ccccc1)N1CCC2(CC1)NCCN=C2NCc1ccc2c(c1)OCO2	-1	-2	-3	-10
Cn1c(=O)c(-c2ccc(C(=O)NCc3cccc(Cl)c3)cc2)nc2cccnc21	67*	43*	82*	19
CCn1cc2nc(SCC(=O)NC3CCCC3)n(Cc3ccc(C)cc3)c(=O)c2n1	63*	6	70*	12
COc1cc2c(cc1OC)-c1cc(Oc3ccccc3C)nc(=O)n1CC2	-5	-50	-65	-11
O=[N+]([O-])c1cccc(-c2noc(CN3CCCC3)n2)c1	-2	-120	6	1
CCOC(=O)c1cnc(Nc2cccc(CC)c2)c2ccccc12	-4	1	-30	-11
Cc1ccc2c(c1C)NC(=O)[C@]21N2CCC[C@H]2[C@@H](C(=O)c2cc3ccccc3o2)[C@]12C(=O)Nc1ccccc12	44*	21	-18	-11
O=C(NCc1cccc(Cl)c1)c1cnn(-c2ccc(Cl)cc2)c1C1CCNCC1	-29	-189	7	7
COc1cnc(CSc2ncccn2)cc1OCC(=O)Nc1ccccc1F	-6	-48	-296	-10
COc1ccc(CCNC(=O)CCn2c(=O)c3ccccc3n(Cc3ccc(F)cc3)c2=O)cc1OC	46*	20	43*	31*
SMILES	USP17 inh	USP8 inh	USP30 block	USP28 inh
Cc1nccn1CCCNC(=O)c1ccn(-c2ccccc2Cl)n1	5	-2	.	.
CCCCc1nc2sc3c(SCC(N)=O)ncnc3c2c2c1CCC2	18	-1	23	36*
Cc1cc(NC(=O)c2ccccc2F)ccc1-c1cc2ccccc2oc1=O	5	-22	12	14
CC(C)NC(=O)c1cn(-c2ccc(-c3nc(C4CC4)no3)cn2)cn1	6	1	0	-18
O=C(/C=C/c1ccc(F)cc1)N1CCc2ccccc2C1	62*	88*	1	28
Cc1ccc(-c2nc(C)sc2C2=C(c3ccc(Cl)cc3)COC2=O)cc1	-28	-39	-120	-36
CCOC(=O)c1c(N)n(CC(C)NC(=O)C2CC2)c2nc3ccccc3nc12 (stereo not given)	30*	25	-40	-7
CC(=O)O[C@@H](C/C=C(\C)C(=O)O)[C@@H](C)[C@H]1C[C@H](OC(C)=O)[C@@]2(C)C3=CC[C@H]4C(C)(C)[C@H](OC(C)=O)CC[C@]4(C)C3=CC[C@]12C	100*	92*	101*	100*
O=C(CSc1ccc(-c2ccncc2)nn1)NCc1ccc2c(c1)OCO2	-1	-3	2	-7
